# Experimental data as given in PubChem BioAssay (Tox21).
# “And” between values parts separate entries of the source, which are not always exact repeats. Equal entries are not always repeated. Results filed as inconclusive are left out. A structure can be active in one record and inactive in another. The source made the active and inactive calls. Calls follow the shape of the full dose curve.
# Test: qHTS assay to identify small molecule antagonists of the sonic hedgehog signaling (Shh) pathway (AID 1259369); also: nearly all actives have a fitted effect of over 45% in size
# Conditions: NIH/3T3 Gli1-Luc reporter, Shh antagonist, luminescence 24 h; series mostly up to 92.4 µM; activity change, negative = inhibition: at the top concentration
# Excerpt: U.S. Tox21 Program National Center for Advancing Translational Sciences [NCATS] NIH Chemical Genomics Center [NCGC] U.S. Environmental Protection Agency [EPA] National Institutes of Environmental Health Sciences [NIEHS] National Toxicology Program [NTP] U.S. Food and Drug Administration [FDA] Tox21 Assay Overview: The sonic hedgehog (Shh) pathway is essential for normal embryonic development. Dysregulation of the Shh pathway can cause severe developmental defects in organs. Therefore chemicals that interfere with the pathway are potential developmental toxicants. A cell line designated 3T3Gli1-Luc (DMB/OARSA/CFSAN/FDA, Laurel, MD), a NIH/3T3 derived clone containing stably integrated Gli1-Luc reporter is used to detect chemical interference of the Shh pathway, by changes in the expression of the firefly Luc gene under the control of the Gli1 transcriptional response element. This cell line was used to screen Tox21 libraries for identifying and prioritizing the potential developmental toxicants that interfere Shh pathway. Conditioned medium-stimulated mode was used to screen for chemicals inhibiting Shh signaling.
# Tox21 Assay Protocol Summary: 3T3 Gli1-Luc cells were dispensed at 2,000 per well in 5uL of culture medium into white solid bottom 1536-well plates (Greiner Bio-One, Monroe, NC) using a Multidrop Combi (Thermo Scientific, Waltham, MA) dispenser. The assay plates were incubated at 37 C and 5% CO2 for 4hr, and then 23nL of compounds dissolved in DMSO and positive control were transferred using a Pintool station (Wako, San Diego, CA). The compound transfer was followed by the addition of 1ul conditioned medium or assay buffer using two separate tips of Flying Reagent Dispenser (FRD, Aurora Discovery, San Diego, CA). The assay plates were incubated at 37C and 5% CO2 for 24hr. For luciferase read, 4uL of Amplite Luciferase reporter gene assay reagent (AAT Bioquest, Inc. Sunnyvale, CA) was added to each well of the assay plates using FRD and incubated at room temperature for 30min. The luminescence signal was measured using a ViewLux plate reader (Perkin Elmer, Shelton, CT).
# % is scaled to controls: 0 for no effect and ±100 for the full control effect; potency is read from the fitted curve at half-maximal effect.
Compound,"activity change, negative = inhibition",Potency
CCOC(=O)CC(SP(=S)(OC)OC)C(=O)OCC (stereo not given),1.47% [at 42.5 µM] (inactive),
CC(C)NCC(O)c1ccc([N+](=O)[O-])cc1 (stereo not given),7.94% [at 42.5 µM] (inactive),
COC[C@@H](NC(C)=O)C(=O)NCc1ccccc1,18% [at 42.5 µM] (inactive),
CC(C)(C)NC[C@H](O)c1ccc(O)cc1Cl,-12.3% [at 42.5 µM] (inactive),
O=[N+]([O-])CCO,-6.78% (inactive),
O=c1[nH]c2ccccc2n1C1CCNCC1,3.5% [at 42.5 µM] (inactive),
CCC1(c2ccccc2)CCC(=O)NC1=O (stereo not given),9.94% [at 42.5 µM] (inactive),
COc1cccc([C@@]2(O)CCCC[C@@H]2CN(C)C)c1,23% [at 42.5 µM] (inactive),
N#CN=C1SCCN1Cc1ccc(Cl)nc1,2.51% (inactive),
CCOP(=S)(OCC)Oc1ccc(Cl)cc1Cl,34.8% (inactive),
CS(=O)(=O)Cl,28.5% (inactive),
CC(Cc1ccccc1)NCCn1cnc2c1c(=O)n(C)c(=O)n2C (stereo not given),0.653% (inactive),
O=C(CCl)NCO,2.46% (inactive),
COP(=O)(O)OC,-6.18% (inactive),
CCOC(=O)c1ncn2c1CN(C)C(=O)c1c(I)cccc1-2,12.5% [at 42.5 µM] (inactive),
C=CC(=O)OCCN(C)C,-2.78% (inactive),
O=C1C2CC=CCC2C(=O)N1SC(Cl)(Cl)Cl (stereo not given),,inactive and 2.69 µM (active)
Cn1c(CCCC(=O)O)nc2cc(N(CCCl)CCCl)ccc21,-1.53% [at 42.5 µM] (inactive),
CCC(C)C(C)(COC(N)=O)COC(N)=O (stereo not given),20.3% [at 42.5 µM] (inactive),
C=CCN1CC[C@]23CCCC[C@H]2[C@H]1Cc1ccc(O)cc13,0.056% [at 42.5 µM] (inactive),

Compound,"activity change, negative = inhibition",Potency
CCCN1CCC[C@@H]2Cc3nc(N)ncc3C[C@H]21,19% [at 42.5 µM] (inactive),
NNCc1ccccc1,5.74% (inactive),
NCC1(CC(=O)O)CCCCC1,20.2% [at 42.5 µM] (inactive),
CCOC(=O)N(C)N=O,1.01% (inactive),
Clc1nc(Cl)nc(Nc2ccccc2Cl)n1,0% (inactive),
CCN1CCCC1CNC(=O)C(O)(c1ccccc1)c1ccccc1 (stereo not given),3.44% [at 42.5 µM] (inactive),
CCCOc1nn(C(=O)NS(=O)(=O)c2ccccc2C(=O)OC)c(=O)n1C,0% (inactive),
CCCOC(=O)Cc1ccc(OCC(=O)N(CC)CC)c(OC)c1,1.23% [at 42.5 µM] (inactive),
O=C(Cl)c1ccccc1,3.87% (inactive),
CC(O)CCl (stereo not given),6.97% (inactive),
C[C@H](CN1CCOCC1)C(C(=O)N1CCCC1)(c1ccccc1)c1ccccc1,-0.0046% (inactive),
CCNP(=S)(OC)O/C(C)=C/C(=O)OC(C)C (stereo not given),-32.8% (inactive),
CC(C)(C)c1cc(O)ccc1O,,7.7 µM (active) and 3.86 µM (active)
CC(C)N(Cc1ccccc1)C(=O)C(C)(C)C,-0.441% (inactive),
O=CCCl,8.48% (inactive),
CCC(C)(C#N)N=NC(C)(C#N)CC (stereo not given),12.8% (inactive),
C=CC1(C)OC(=O)N(c2cc(Cl)cc(Cl)c2)C1=O (stereo not given),,21.6 µM (active) and inactive
Cc1ccc(-c2nc3ccc(C)cn3c2CC(=O)N(C)C)cc1,27.1% [at 42.5 µM] (inactive),
C=C(Cl)CCl,5.11% (inactive),
CCCCCCCCSC(=O)Oc1cc(Cl)nnc1-c1ccccc1,0% (inactive),
